Consider 59 molecules from PubChem BioAssay AID588335 (The Scripps Research Institute Molecular Screening Center, 2011).

Among all 360,000 compounds or so, about 4,500 (1.2%) were called active. Rule as the data show it: active = inhibition above about 30%; inactive = the rest. The full list was thinned out, with actives kept by preference.

The nature of the assay: inhibition of GDH and TPI enzymes – biochemical, absorbance, full deck, artefact control for M. tuberculosis FBA inhibitor project, primary screen (AID 588335).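 Also: 0% = DMSO wells and 100% = wells lacking the enzyme.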 The settings on record: GDH-TPI coupled enzyme counterscreen, NADH absorbance; at 4.8 µM; active compounds read high. A general note: A counterscreen serves to expose hits that act by an unwanted route or on another target.
Turning to `CC1Cc2ccccc2N1C(=O)c1cc2sccc2n1Cc1ccccc1` (centres undefined), the inhibition is -0.44% (inactive).
In the case of `Cc1ccc(-c2cc(C(=O)NN)n[nH]2)o1` it was -4.43% (inactive).
On to `CCc1nn(CC(=O)N2CCN(c3cc(C)ccc3C)CC2)c(=O)c2cc3occc3n12`, for which the inhibition was 3.06% (inactive).
Turning to `OC(c1ccccc1)c1nc(-c2cnc3ccccc3c2)cs1` (centres undefined), the inhibition was -3.54% (inactive).
`CCN(/N=C/c1ccc(N(C)C)cc1)c1nc2ccccc2[nH]1`: the inhibition was 31.3% (active).
In the case of `C=CCSC(CC)(CC)C(N)=O` it was 3.59% (inactive); in that of `COCCn1cnnc1SCC(=O)Nc1cccc(S(=O)(=O)N2CCCCC2)c1`, -5.42% (inactive).
For the molecule `O=C(CN1CCCCCC1)Nc1c(Cl)cc(Cl)cc1Cl`, the inhibition was 3.42% (inactive).
Regarding `O=C(CCc1ccc(S(=O)(=O)N2CCOCC2)cc1)OCC(=O)c1ccc(Br)cc1`, the inhibition is -6.33% (inactive).
Consider `COc1cc(Cn2c3ccc(NC(=O)CC(C)c4ccccc4)cc3c(=O)n2C)ccc1F` (centres undefined), for which the inhibition is 4% (inactive).
For the molecule `C=CCOc1ccc(/C=N/n2cncn2)cc1OC`, the inhibition was 19.5% (inactive).
The value for `CCN(CC)CCCNC(=O)c1ccc2c(=O)n(Cc3ccc4c(c3)OCO4)c(=S)[nH]c2c1` was 3.66% (inactive); that for `CC(=NNC(N)=O)C1CC2CCC1CC2` (centres undefined) was 4% (inactive).
Turning to `CC1(C)CC(=O)C2=C(C1)Nc1cc(C(=O)c3ccccc3)ccc1NC2c1ccccn1` (centres undefined), the inhibition was 32.1% (active).
In the case of `Cc1ccc(C)c(-n2ccnc2SCC(N)=O)c1` it was -8.54% (inactive); in that of `O=C(N/N=C/C=C/c1ccco1)c1cccs1`, 46.5% (active); in that of `CCCCN(CCCC)CCCNC(=O)CN1C(=O)COc2ccc(S(=O)(=O)N3CCC(C)CC3)cc21`, 5.17% (inactive).
For `CCc1ccc(NC2Nc3cc(C)nn3S2)cc1` (centres undefined), the inhibition was 3.7% (inactive).
`COc1ccc(OC)c(/C=C/C(=O)c2ccc3c(c2)OCO3)c1`: the inhibition is 7.32% (inactive).
Consider `Cc1c(NC(=O)C(C)OC(=O)c2c3c(nc4ccccc24)CCC(C)C3)c(=O)n(-c2ccccc2)n1C` (centres undefined), for which the inhibition is 3.38% (inactive).
In the case of `CCCn1c(=S)[nH]c2ccc(C(F)(F)F)cc21`, the inhibition is 2.44% (inactive).
In the case of `CN(C)S(=O)(=O)c1cccc(NC(=O)COc2ccc3ccccc3c2)c1` it was 0.32% (inactive).
On to `COc1cc(OC)cc(-c2c(-c3ccc(F)cc3)c3cc(-c4ccc5cc[nH]c5c4)ccc3n2C)c1`, for which the inhibition was 43.2% (active).
Take `NC1=NC(=O)S/C1=C\c1ccc(O)cc1`: the inhibition is 15.8% (inactive).
The value for `CN(C(=O)CN1C(=O)S/C(=C\c2ccccc2F)C1=O)C1CCS(=O)(=O)C1` (centres undefined) was 9.17% (inactive).
For the molecule `O=c1cc(N2CCCCC2)c(-c2ccccc2)nn1Cc1cccc(F)c1`, the inhibition is 10.7% (inactive).
The value for `CCOc1ccc(CN(C)C(=O)c2ccc(=O)[nH]c2)cc1` was 1.51% (inactive); that for `CCOC(=O)c1sc(NC(=O)CSc2n[nH]c(CC)n2)nc1C` was -0.63% (inactive); that for `Cc1cc(NC(=O)/C=C/C(=O)N(c2ccccc2C)C(C(=O)NC2CCCC2)c2ccc(F)cc2)no1` (centres undefined) was 15.8% (inactive).
The value for `Cc1cc[n+](-c2[nH]c(=O)sc2/C=N/NC(=O)c2ccccc2[O-])cc1C` was 30.5% (inactive); that for `CCOC(=O)c1cc2cc3ccccc3cc2oc1=O` was 38.1% (active); that for `CCCN(CC(=O)Nc1ccccc1C)C(=O)c1ccc2[nH]c3c(c2c1)CC(C)CC3` (centres undefined) was 18.2% (inactive).
For the molecule `COc1cccc(/C=C/C(=O)Nc2ccc3c(c2)OCCO3)c1`, the inhibition is 9.4% (inactive).
In the case of `CC(C)NC(=O)NCCCCCCS(C)=O` (centres undefined) it was 16.7% (inactive); in that of `COc1ccc(NC(=O)NCCN2CCN(c3ccc(C)cc3)CC2)c(Cl)c1`, 32.2% (active).
In the case of `CCOC(=O)N1CCC(NC(=O)C(C)n2c3ccccc3c3cnn(C)c(=O)c32)CC1` (centres undefined) it was 1.24% (inactive).
With `CCOc1ccccc1-c1cc(C(=O)N/N=C(\C)c2cccnc2)c2ccccc2n1`, the inhibition is 19.2% (inactive).
As to `CCOC(=O)c1c(NC(=S)NC(=O)/C=C/c2cccs2)sc(C)c1C`, the inhibition is -3.37% (inactive).
The value for `CN(C)c1ccc(/C=N/NC(=O)c2ccc(Cn3cc(Br)cn3)o2)cc1` was 30.7% (active); that for `COC(=O)C(c1ccccc1)N1CCCCCC1` (centres undefined) was -4.27% (inactive).
In the case of `CCN1C(=NCCc2cccnc2)N[C@@H](c2ccccc2)[C@H](C(=O)OC)[C@H]1C` it was -8.4% (inactive); in that of `COC(=O)c1cccc(NC(=O)CSc2nc(C)cc(=O)[nH]2)c1`, -11.5% (inactive); in that of `CC(=NNC(=O)c1ccncc1)c1ccc(Cl)c(Cl)c1`, 0.88% (inactive).
Turning to `CCOC(=O)c1ccccc1NS(=O)(=O)c1c(C)nc2sccn2c1=O`, the inhibition was 15% (inactive).
Regarding `O=C(O)c1ccc(N/N=C/c2ccc3ncccc3c2)cc1`, the inhibition is 34% (active).
On to `CN(C(=O)C1CCN(c2ncnc3c2nc2n3CCCCC2)CC1)C1CCCCC1`, for which the inhibition was -2.53% (inactive).
For `O=C1N/C(=N\N=C\c2ccco2)SC1Cc1ccc(F)cc1` (centres undefined), the inhibition is 34.3% (active).
In the case of `CCCCOc1ccc(N(CC(=O)NCC2CCCO2)C(=O)CCC(=O)Nc2cc(C)ccn2)cc1` (centres undefined) it was 12.4% (inactive); in that of `Cc1ccc(-c2nnc(-n3nnc4ccccc43)c3ccccc23)cc1`, 6.42% (inactive).
The value for `O=C(CNC(=O)c1cccnc1)N/N=C/c1cc(Br)c(O)c(Br)c1` was 42% (active); that for `CC(NC(=O)c1ccc(Cl)cc1)C(=O)N1CCCCC1` (centres undefined) was 8.65% (inactive).
The value for `CC1=C(C(=O)Nc2cc(C)ccn2)C(c2cnn(C)c2)C2=C(CC(c3ccccc3)CC2=O)N1` (centres undefined) was 16.7% (inactive).
For `O=C(OCC(=O)N1CCCCCC1)c1cnc(Cl)c(Cl)c1`, the inhibition was -4.78% (inactive).
In the case of `Cc1cc(C)c2c(-c3ccc(F)cc3)c(C#N)c(=O)n(C)c2n1` it was 12.6% (inactive).
In the case of `O=C(COC(=O)c1ccc(O)cc1O)c1ccc2c(c1)OCCO2` it was -0.63% (inactive).
For the molecule `COc1cccc(-c2sc3ccc(OC)cc3c2-c2ccc(OCCN3CCCCC3)cc2)c1`, the inhibition was 0.91% (inactive).
On to `O=C1N(Cc2ccc3c(c2)OCO3)c2ccccc2C1(O)c1c[nH]c2ccccc12` (centres undefined), for which the inhibition was 7.18% (inactive).
The value for `O=C(CC(=O)c1cccnc1)c1ccccc1` was 31.5% (active); that for `CCOc1ncccc1C(=O)N(C)CC(=O)Nc1ccc(F)cc1` was -5.34% (inactive).

The inhibition is the change of the read-out against control, counted positive when it falls.
